A number with no mark means an inactive call. The rule behind the calls is not given here.

The subject of this assay is Aerobactin synthetase IucA (Klebsiella pneumoniae hvKP1). The assay is described as follows: IucA enzyme inhibition, primary screen, biochemical, Spectrum library (AID 1346200).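 Note: 100% = wells without compound and 0% = wells lacking enzyme.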 The following applies: malachite green pyrophosphate, A620, at 8 µM, hits give low values.
Take `C[C@]12CCC(=O)C=C1CCC1C2[C@@H](O)C[C@@]2(C)C1CC[C@]2(O)C(=O)COC(=O)CCC(=O)O` (stereo not given in full): the activity remaining was 123%.
With `C=C1c2c(Cl)ccc(O)c2C(O)=C2C(=O)[C@]3(O)C(O)=C(C(N)=O)C(=O)[C@@H](N(C)C)[C@@H]3[C@@H](O)[C@H]12`, the activity remaining was 109%.
For the molecule `Cc1cc(NS(=O)(=O)c2ccc(N)cc2)no1`, the activity remaining is 110%.
With `CC(=O)Oc1ccc2c(c1C(C)C)CCC1C(C)(C)CCC[C@]21C` (stereo not given in full), the activity remaining is 97.3%.
For `C[C@]12CCC(=O)C=C1C=CC1C2CC[C@@]2(C)C1CC[C@@]21CCC(=O)O1` (stereo not given in full) the value was 119%; for `CC(=O)OCC(=O)[C@@]1(O)CCC2C3C[C@H](C)C4=CC(=O)C=CC4(C)C3[C@@H](O)CC21C` (stereo not given in full), 93.6%; for `CC(=O)Oc1ccc2c(c1)CCC1C2CC[C@]2(C)C(=O)CCC12` (stereo not given in full), 99.1%.
Turning to `CC(=O)OC1CCC2C3CCc4cc(O)ccc4C3CCC12C` (stereo not given), the activity remaining was 123%.
For `NC(N)=NCCC[C@@H](NC(=O)[C@@H](N)Cc1ccc(O)cc1)C(=O)O` the value was 110%.
As for `O=c1oc2c(O)c(O)cc3c(=O)oc4c(O)c(O)cc1c4c23`, the activity remaining is 91.8%.
As for `CN1C2CC(OC(=O)[C@H](CO)c3ccccc3)C[C@H]1[C@H]1OC21` (stereo not given in full), the figure is 109%; as for `Nc1ccc(C(=O)O)cc1`, 124%; as for `COc1cccc2c1C(=O)c1c(O)c3c(c(O)c1C2=O)C[C@@](O)(C(=O)CO)C[C@@H]3OC1C[C@H](N)[C@H](O)[C@H](C)O1` (stereo not given in full), 87.4%.
For `COC(=O)c1c(Cl)c(Cl)c(C(=O)OC)c(Cl)c1Cl` the value was 110%; for `CC[C@H]1OC(=O)[C@H](C)[C@@H](O[C@H]2C[C@@](C)(OC)[C@@H](O)[C@H](C)O2)[C@H](C)[C@@H](O[C@@H]2O[C@H](C)C[C@H](N(C)C)[C@H]2O)[C@](C)(O)C[C@@H](C)C(=O)[C@H](C)[C@@H](O)[C@]1(C)O`, 117%.
With `COc1cc2c(cc1OC)[C@@H]1C(=O)c3ccc4c(c3O[C@@H]1CO2)C=CC(C)(C)O4`, the activity remaining was 118%.
As for `Cc1cc(=O)n(-c2ccccc2)n1C`, the figure is 110%.
On to `CC1(C)S[C@@H]2[C@H](NC(=O)Cc3ccccc3)C(=O)N2[C@H]1C(=O)O`, for which the activity remaining was 111%.
On to `COc1cccc2c1C(=O)c1c(O)c3c(c(O)c1C2=O)C[C@@](O)(C(C)=O)C[C@@H]3O[C@H]1C[C@H](N)[C@H](O)[C@H](C)O1`, for which the activity remaining was 75.3%.
For the molecule `CCN(CCO)CCCC(C)Nc1ccnc2cc(Cl)ccc12` (stereo not given), the activity remaining is 109%.
As for `CC(C)NCC(O)c1ccc(O)c(O)c1` (stereo not given), the figure is 82.7%; as for `COc1ccc(-c2oc3ccccc3c(=O)c2O)cc1OC`, 109%; as for `C[C@]12C=CC(=O)C=C1CCC1C2[C@@H](O)C[C@@]2(C)C1CC[C@]2(O)C(=O)CO` (stereo not given in full), 119%.
Consider `CC(C)=CC1C(C(=O)O)C1(C)C` (stereo not given), for which the activity remaining was 121%.
As for `CN(C)CCOc1ccc(/C(=C(/CCCl)c2ccccc2)c2ccccc2)cc1`, the figure is 112%; as for `Nc1ccc(S(=O)(=O)c2ccc(N)cc2)cc1`, 109%; as for `CC(C)=CCC[C@](C)(O)C1CC=C(C)CC1` (stereo not given in full), 118%.
Consider `CCCCCCCCNC(C)C(O)c1ccc(SC(C)C)cc1` (stereo not given), for which the activity remaining was 114%.
Consider `FC(F)(F)COCC(F)(F)F`, for which the activity remaining is 120%.
For `CC1=C2[C@](C)(C=CC1=O)C[C@H](O)[C@H]1[C@H](C)C(=O)O[C@]21C` the value was 107%; for `CC(C)(N=NC(C)(C)C(=N)N)C(=N)N`, 105%.
For `CC1(C)O[C@@H]2CC3C4CCC5=CC(=O)C=C[C@]5(C)[C@@]4(F)[C@@H](O)C[C@]3(C)[C@]2(C(=O)CO)O1` (stereo not given in full), the activity remaining was 116%.
On to `CCCCCC(=O)O[C@]1(C(C)=O)CCC2C3CCC4=CC(=O)CC[C@]4(C)C3CC[C@@]21C` (stereo not given in full), for which the activity remaining is 109%.
In the case of `CN(C/C=C/C#CC(C)(C)C)Cc1cccc2ccccc12`, the activity remaining was 114%.
For `COc1cc(OC)c(C(C)=O)c(O)c1C` the value was 101%; for `NCC(=O)CCC(=O)O`, 77.6%.
For `CC(C)(C)NC[C@H](O)c1ccc(O)c(CO)c1` the value was 112%.
For `CCn1cc(C(=O)O)c(=O)c2cc(F)c(N3CCN(C)CC3)cc21` the value was 109%; for `O=C(O)CCCCC1CCSS1` (stereo not given), 103%.
As to `COC(=O)C1[C@H]2C[C@H]3c4[nH]c5ccccc5c4CCN3C[C@@H]2CC[C@@H]1O` (stereo not given in full), the activity remaining was 112%.
